# The whole screen tested about 290,000 compounds, of which about 2,100 (0.72%) were called active. Inconclusive results (about 4%) are left out. Calls follow the shape of the dose curve; as a rule, active = well fitted inhibition curve with a large enough effect; inconclusive = small, poorly fitted or top-dose-only effect, or effect the other way; inactive = flat fitted curve, though single readings scatter. What follows is part of a selection rich in actives, with near analogues and random picks from the rest. A call without a number means that no potency is given here.
# Target: Fructose-bisphosphate aldolase (Giardia intestinalis (strain ATCC 50803 / WB clone C6)) (UniProt A8B2U2)
# Experiment: qHTS Assay for Inhibitors of Fructose-1,6-bisphosphate Aldolase from Giardia Lamblia; also: nearly all actives have a fitted effect of over 55% in size
# Conditions: purified Giardia FBPA; series mostly up to 59.6 µM
# Description: Assay Provider: Osnat Herzberg, University of Maryland
# The objective of this project is to obtain compounds that inhibit Giardia lamblia growth. G. lamblia is a human pathogen which afflicts impoverished nations; it is the most common cause of outbreaks of diarrhea in the United States. During the course of our study of potential drug targets in Giardia, we have identified the Class II (Zn2+ functions in electrophilic catalysis) fructose-1,6-bisphosphate aldolase (FBPA) as an excellent candidate for drug targeting. FBPA is a key glycolytic pathway enzyme, essential for G. lamblia survival. The human FBPA belongs to the Class I aldolases, which have a different substrate binding site structure and a radically different catalytic mechanism (employing a lysine-Schiff base intermediate). Therefore, affinity-based or mechanism-based inhibitors of the Giardia FBPA are expected not to interfere with the catalytic function of the human FBPA.
# A glyceraldehyde-3-phosphate dehydrogenase/triose phosphate isomerase/NAD/arsenate coupled assay was adapted to the 1536-well HTP format for use in the primary screen. This was done by coupling it to a diaphorase/resazurin/resorufin reaction that can be monitored by fluorescence (excitation, 544 nm; emission, 590 nm). Compounds identified in this screen will be further evaluated by coupling the glycerol-3-phosphate/triose phosphate isomerase/NADH assay to a phenazine methosulfate/tetranitroblue tetrazolium color reaction. False positives due to the dehydrogenases and diaphorase inhibition will be eliminated, and selectivity assay will triage inhibitors of mammalian triose phosphate isomerase and the Class I FBPA. G. lamblia FBPA inhibitors identified by the in vitro analyses will be examined for growth inhibition of Giardia trophozoites, and for cytotoxicity in human cells.
# Step,Parameter,Value,Description
# 1,Enzyme reagent,2 uL,40 nM FBPA
# 2,Compound,23 nL,3.68 nM-57.5 uM final concentration
# 3,Time,10 min,RT Incubation
# 4,Substrate/detection Reagent,2 uL,Substrate + enzyme coupling system + AmpLite Red kit
# 5,Time,20 min,RT Incubation
# 6,Detector,525 nm/598 nm (Fluorescence),ViewLux Fluorescence Read (Read 1)
# 1,Medium-binding black solid-bottom Kalypsys plates. FRD or Kalypsys dispenser, 2 uL of FBPA enzyme. Bottle kept at 4C.
# 2,Compound Library (10 mM ,1:5 dilution). Pin-transferred for a [final] range of 3.68 nM-57.5 uM.
# 4,FRD or Kalypsys dispenser, 2 uL of reaction mixture. Bottle kept at 4C and covered in foil to protect from light.
# 6,ViewLux Protocol 1194; Excitation filter wheel A (525/20 Pol; BODIPY TMR FP), Emission filter wheel B (598/25 S; BODIPY TMR FP S).
# Keywords: Fructose-bisphosphate aldolase, FBPA , Giardia lamblia , Giardia, HTS, Inhibitors
# Potency is read from the fitted curve at half-maximal effect.
# Chain of Fructose-bisphosphate aldolase (Giardia intestinalis (strain ATCC 50803 / WB clone C6)) (A8B2U2 whole entry, looked up): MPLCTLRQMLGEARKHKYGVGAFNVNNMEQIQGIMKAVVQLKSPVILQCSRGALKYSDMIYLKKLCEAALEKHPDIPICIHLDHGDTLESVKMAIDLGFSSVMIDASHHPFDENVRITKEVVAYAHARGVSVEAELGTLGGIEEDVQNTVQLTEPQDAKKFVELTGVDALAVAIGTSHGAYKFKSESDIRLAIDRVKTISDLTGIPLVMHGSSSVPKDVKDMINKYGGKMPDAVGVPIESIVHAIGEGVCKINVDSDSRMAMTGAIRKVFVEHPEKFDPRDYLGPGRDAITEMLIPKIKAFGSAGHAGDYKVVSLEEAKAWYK
row,Compound,Potency
1,O=C(Nc1ccc(N2CCOCC2)c(Cl)c1)c1ccc(S(=O)(=O)N2CCOCC2)cc1,inactive
2,CN(C)c1ccc(NC(=O)CSc2n[nH]c(-c3ccco3)n2)cc1,inactive
3,CCCCC(CC)CNCc1cccn1CCN1CCOCC1 (configuration not stated),inactive
4,Cc1ccc(SCC(CC(C)C)N2CCN(CCc3ccccc3)CCC2=O)cc1 (configuration not stated),inactive
5,Cc1cccc(C(=O)NCCCN2CCCC2=O)c1,inactive
6,O=[N+]([O-])c1ccc(Sc2n[nH]c(-c3ccco3)n2)nc1,inactive
7,CN1CCN(Cc2ccc(OC(F)(F)F)cc2)CC1,inactive
8,CCOC(=O)c1cc2cc3ccccc3cc2oc1=O,inactive
9,Cc1cc(C)n2nc(C(=O)NC(C)(C)C)nc2n1,inactive
10,CCNc1c(NS(=O)(=O)c2ccc(C3CCCCC3)cc2)c(=O)oc2ccccc12,inactive
11,COc1ccc(N=Nc2c(-c3ccc(OC)cc3)[nH]oc2=O)cc1,12.6 µM (active)
12,COc1ccc(OCc2cc(C(=O)NCC3(C)COC3)no2)c(Cl)c1,inactive
13,O=S(=O)(c1ccc(Br)c2ccccc12)N1CCOCC1,inactive
14,CCOC(=O)c1cnc2[nH]c3ccccc3n2c1=O,inactive
15,O=C(Cc1c[nH]c2ccccc12)OCCOC(=O)Cc1c[nH]c2ccccc12,inactive
16,Nc1ccc2nc3c(=O)[nH]c(=S)[nH]c3nc2c1,3.54 µM (active)

row,Compound,Potency
1,CSc1n[nH]c(=S)n1N,19.9 µM (active)
2,CCc1nn(CCCC(=O)NCc2ccc(C)cc2)c(=O)c2cc3occc3n12,inactive
3,CC(C)c1ccc(N(C(=O)c2ccco2)C(C(=O)NC2CCCC2)c2cccnc2)cc1 (configuration not stated),inactive
4,Cc1ccc(NS(=O)(=O)c2ccc(-c3ccc(=O)[nH]n3)o2)c(C)c1,inactive
5,CC1CCCCN1S(=O)(=O)c1ccc(C(=O)Nc2nnc(-c3cccs3)o2)cc1 (configuration not stated),inactive
6,Cc1ccc(NC(=S)NCCc2ccc(Cl)cc2)c(C)c1,inactive
7,CC(C)(C)c1ccc(CN2C(=O)c3ccccc3S2(=O)=O)cc1,inactive
8,CCN(CC)c1ccc([N+](=O)[O-])c2cccnc12,inactive
9,Cc1cnc(NC(=O)c2ccccn2)s1,7.92 µM (active)
10,COc1ccc(C(=O)NC(=S)N2CCCCC2c2cccnc2)cc1OC (configuration not stated),3.55 µM (active)
11,COc1ccc(C(=O)NC(C)CCc2ccccc2)c(OC)c1 (configuration not stated),inactive
12,CCOC(OCC)c1ccc(/C=C\c2nccc(N)n2)cc1,inactive
13,CCNC(=S)N(CCN(CC)CC)Cc1cc2cc3c(cc2[nH]c1=O)OCCO3,inactive
14,O=C(CN1CCCCCC1)Nc1c(Cl)cc(Cl)cc1Cl,inactive
15,Oc1ccc2ccccc2c1N=Nc1nccs1,12.6 µM (active)
16,CCS(=O)(=O)C1=NSC2=NC(=O)/C(=C\c3ccc(OS(=O)(=O)c4ccccc4)cc3)C(=N)N21,inactive
